{"source": "PubChem BioAssay AID588474", "about": "(The Scripps Research Institute Molecular Screening Center, 2011)", "note": "A number with no mark means an inactive call. Active and inactive are the calls of the source.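 Rule for the calls: active = inhibition of at least 75% in the gel-based probe competition assay; inactive = inhibition below 75%.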", "data": [{"target": "Platelet-activating factor acetylhydrolase (Mus musculus) (UniProt Q60963)", "sequence (Q60963 whole entry, looked up)": "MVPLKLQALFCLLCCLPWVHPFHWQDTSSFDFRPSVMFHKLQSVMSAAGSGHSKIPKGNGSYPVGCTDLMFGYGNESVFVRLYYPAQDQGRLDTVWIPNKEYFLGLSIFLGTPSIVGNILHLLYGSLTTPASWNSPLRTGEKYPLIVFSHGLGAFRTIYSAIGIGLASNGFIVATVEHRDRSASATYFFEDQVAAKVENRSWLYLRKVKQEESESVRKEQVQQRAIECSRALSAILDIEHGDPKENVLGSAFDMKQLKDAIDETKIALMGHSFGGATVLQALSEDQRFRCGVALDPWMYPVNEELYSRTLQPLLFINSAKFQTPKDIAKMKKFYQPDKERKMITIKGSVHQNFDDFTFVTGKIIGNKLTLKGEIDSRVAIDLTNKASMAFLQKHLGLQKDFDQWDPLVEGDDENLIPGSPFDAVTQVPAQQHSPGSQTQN", "test": "recombinant plasma PAF acetylhydrolase inhibition – biochemical, gel-based competitive ABPP, fluorescence, orthogonal assay, late-stage follow-up (AID 588474)", "details": "recombinant mouse pPAFAH, FP-Rh fluorescence, at 5 µM, stronger effect = higher value", "values": [{"smiles": "O=C(c1cccs1)c1cn(Cc2ccccc2Cl)c2ccccc12", "inhibition": "43%"}, {"smiles": "O=C(c1ccco1)c1cn(Cc2ccccc2Cl)c2ccccc12", "inhibition": "9%"}, {"smiles": "N#Cc1ccccc1Cn1cc(C(=O)c2ccccc2F)c2ccccc21", "inhibition": "8%"}, {"smiles": "NCCc1ccc(S(=O)(=O)F)cc1", "inhibition": "16%"}, {"smiles": "CN1C[C@H](CNC(=O)OCc2ccccc2)C[C@@H]2c3cccc4c3c(cn4C)C[C@H]21", "inhibition": "15%"}, {"smiles": "O=C(Oc1ccc([N+](=O)[O-])cc1)N1CCC(N2CCCCC2)CC1", "inhibition": "84% (active)"}, {"smiles": "CN(C)C(=O)Oc1noc2cc(Cl)ccc12", "inhibition": "99% (active)"}, {"smiles": "Cc1cc(C(=O)CS(=O)(=O)c2ccccc2)cc(C)c1OC(=O)N(C)C", "inhibition": "36%"}, {"smiles": "N#Cc1ccccc1Cn1cc(C(=O)c2cccs2)c2ccccc21", "inhibition": "44%"}]}]}
